This is an account of results in PubChem BioAssay (EPA / NIEHS).

Test [1] in a line: CEETOX_H295R_ANDR: CeeTox H295R High-throughput Steroidogenesis Assay for Androstenedione (ANDR) (AID 2283436).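 Further: human H295R adrenal cells exposed for 48 h with androstenedione measured in medium.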 The note with it: actives raise or lower the signal. The method in brief: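 Steroidogenesis in H295R adrenal cells after 48 h dosing; androstenedione quantified by LC-MS/MS, with DMSO as negative control and baseline for bidirectional curve fitting.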
Test [2] has as its target Peroxisome proliferator-activated receptor gamma (Homo sapiens) (UniProt P37231). Briefly: OT_PPARg_PPARgSRC1_0480: Odyssey Thera (OT) 8-hour Protein-Complementation Assay for Peroxisome Proliferator-activated Receptor Gamma / SRC-1 Co-activator (AID 2283387; active means hit-call score of the fitted dose curve at least 0.9, where 1 is the maximum;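 further: nuclear to cytoplasmic split Venus YFP fluorescence ratio reporting PPARg SRC-1 interaction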). A digest of the protocol:
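HEK293T transiently transfected with PPARg and SRC-1 fused to Venus YFP fragments, compounds 8 h at 37C. Fixed, Draq5-stained cells imaged; nuclear/cytoplasmic 488 nm fluorescence ratio over at least 350 cells per image; gain fitted versus DMSO.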

The target is the same in test [3]. As to the kind of experiment: OT_PPARg_PPARgSRC1_1440: Odyssey Thera (OT) 24-hour Protein-Complementation Assay for Peroxisome Proliferator-activated Receptor Gamma/ SRC-1 Co-activator (AID 2283388; active means hit-call score of the fitted dose curve at least 0.9, where 1 is the maximum). The method in brief: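 Readout: nuclear-to-cytoplasmic 488 nm fluorescence ratio, ≥350 cells per image, 8 images per well, after 24 h compound exposure of HEK293T expressing PPARg/SRC-1 split-YFP fusions. Activity fitted in positive direction against DMSO.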

For test [4], the target named is Retinoic acid receptor RXR-alpha (Homo sapiens) (UniProt P19793). Briefly: OT_NURR1_NURR1RXRa_1440: Odyssey Thera (OT) 24-hour HEK293T Protein Complementation Assay for Nurr1/retinoid X receptor (RXR) (AID 2283386; active means hit-call score of the fitted dose curve at least 0.9, where 1 is the maximum). A digest of the protocol: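 Fluorescence PCA read-out; HEK293T; 24 h post-dose; bait/prey fused to reporter fragments; gain-of-signal fit vs DMSO negative control.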
Retinoic acid receptor RXR-alpha (Homo sapiens), sequence (P19793 whole entry, looked up, the tested form may be a part): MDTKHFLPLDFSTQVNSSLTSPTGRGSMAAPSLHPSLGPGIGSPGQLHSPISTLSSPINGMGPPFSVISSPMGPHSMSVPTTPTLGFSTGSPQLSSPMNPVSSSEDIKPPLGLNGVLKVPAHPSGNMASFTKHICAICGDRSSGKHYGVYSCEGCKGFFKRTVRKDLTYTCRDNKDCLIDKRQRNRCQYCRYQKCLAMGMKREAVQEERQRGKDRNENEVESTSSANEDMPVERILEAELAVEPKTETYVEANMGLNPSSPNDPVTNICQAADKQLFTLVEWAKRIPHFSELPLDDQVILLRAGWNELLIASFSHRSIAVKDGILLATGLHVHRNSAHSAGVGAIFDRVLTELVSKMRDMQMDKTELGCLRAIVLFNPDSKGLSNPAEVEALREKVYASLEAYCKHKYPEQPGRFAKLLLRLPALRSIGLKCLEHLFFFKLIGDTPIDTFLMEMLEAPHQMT

A short description of test [5]: CEETOX_H295R_11DCORT: CeeTox H295R High-throughput Steroidogenesis Assay for 11-Deoxycortisol (11DCORT) (AID 2283432).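 On AC50: 11-deoxycortisol secreted into the medium measured by LC-MS/MS.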 As to conditions: actives raise or lower the signal. The method in brief: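 H295R cells prestimulated 48 h with 10 uM forskolin, then exposed 48 h to chemical in 0.1% DMSO. 11-Deoxycortisol in medium quantified by HPLC-MS/MS after MTBE extraction; bidirectional fit versus DMSO. MTT viability read in same wells.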

Test [6] is described as follows: CEETOX_H295R_OHPREG: CeeTox H295R High-throughput Steroidogenesis Assay for OH-Pregnenolone (OHPREG) (AID 2283434). The note with it: actives raise or lower the signal. A digest of the protocol: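 Readout: HPLC-MS/MS of 17alpha-hydroxypregnenolone in medium after 48 h chemical exposure of H295R cells pretreated with forskolin. Values fitted bidirectionally relative to DMSO; chemicals reducing viability to 20–70% were retested after 10-fold dilution.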

Test [7] can be described thus: CEETOX_H295R_OHPROG: CeeTox H295R High-throughput Steroidogenesis Assay for OH-Progesterone (OHPROG) (AID 2283435).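 On AC50: 17alpha-hydroxyprogesterone secreted into medium measured by HPLC-MS/MS.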 As to conditions: actives raise or lower the signal. A digest of the protocol: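 HPLC-MS/MS quantification of 17alpha-hydroxyprogesterone secreted by H295R cells after 48 h chemical exposure, following 48 h 10 uM forskolin prestimulation. Gain or loss of signal fitted relative to DMSO. Viability checked by MTT in the same wells.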

A short description of test [8]: CEETOX_H295R_CORTIC: CeeTox H295R High-throughput Steroidogenesis Assay for Corticosterone (CORTIC) (AID 2283437).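 Further: corticosterone secreted into medium quantified by mass spectrometry.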 The note with it: actives raise or lower the signal. A digest of the protocol: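 Steps: seed H295R, adhere overnight; 10 uM forskolin 48 h; replace with chemical (0.1% DMSO) 48 h; extract medium with MTBE; quantify corticosterone by HPLC-MS/MS; score bidirectionally vs DMSO.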

Test [9] can be described thus: CEETOX_H295R_CORTISOL: CeeTox H295R High-throughput Steroidogenesis Assay for Cortisol (AID 2283438).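 Further: cortisol secreted into medium quantified by LC-MS/MS.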 As to conditions: actives raise or lower the signal. The method in brief: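 Read-out: cortisol in culture medium by reverse-phase C18 HPLC with ESI-positive tandem MS, after MTBE liquid-liquid extraction. Cells: human adrenal H295R, forskolin-primed (10 uM, 48 h) before 48 h chemical exposure in 0.1% DMSO.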

A short description of test [10]: CEETOX_H295R_DOC: CeeTox H295R High-throughput Steroidogenesis Assay for DOC (AID 2283439). The note with it: actives raise or lower the signal. A digest of the protocol: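 Human adrenocortical H295R cells, passages up to 10, received 10 uM forskolin for 48 h before chemical addition. After another 48 h exposure in 0.1% DMSO, secreted DOC was measured by LC-MS/MS, with gain or loss fitted against DMSO controls.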

Inconclusive results are not listed. The source made the active and inactive calls. How the source made its calls, unless noted: active means hit-call score of the fitted dose curve at least 0.9, where 1 is the maximum; inactive means score below 0.9.

Peroxisome proliferator-activated receptor gamma (Homo sapiens), sequence (P37231 whole entry, looked up, the tested form may be a part): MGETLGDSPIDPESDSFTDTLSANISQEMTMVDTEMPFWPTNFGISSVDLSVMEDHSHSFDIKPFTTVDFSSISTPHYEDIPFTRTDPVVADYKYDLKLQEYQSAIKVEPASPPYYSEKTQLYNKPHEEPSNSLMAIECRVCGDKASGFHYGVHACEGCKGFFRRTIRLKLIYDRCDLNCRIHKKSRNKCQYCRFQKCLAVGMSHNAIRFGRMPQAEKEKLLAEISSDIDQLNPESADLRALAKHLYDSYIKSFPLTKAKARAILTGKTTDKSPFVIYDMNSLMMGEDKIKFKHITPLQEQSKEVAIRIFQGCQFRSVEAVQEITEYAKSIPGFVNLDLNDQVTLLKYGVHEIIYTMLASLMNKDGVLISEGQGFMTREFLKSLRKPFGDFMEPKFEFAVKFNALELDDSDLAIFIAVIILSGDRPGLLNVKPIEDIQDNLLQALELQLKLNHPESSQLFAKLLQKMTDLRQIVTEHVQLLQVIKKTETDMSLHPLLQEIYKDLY

One may read the AC50 as the concentration giving half of the maximal activity seen. `O=S1OC[C@@H]2[C@H](CO1)[C@]1(Cl)C(Cl)=C(Cl)[C@@]2(Cl)C1(Cl)Cl` (some centres not stated): the AC50 in test [1] is 50 µM (active).

As to `Cc1cc(Cl)ccc1OC(C)C(=O)O` (configuration not stated), the result in test [2] and in test [3] was inactive.

Regarding `CC(C)(C)c1ccccc1O`, the outcome in [4], in [2], in test [3], in [5], in [6] and in [7] was inactive. For the same molecule, the result in [8], in [9] and in [10] was inactive.

As to `CC(C)=CC1C(C(=O)OCc2cccc(Oc3ccccc3)c2)C1(C)C` (configuration not stated), the molecule was called inactive in test [4], in test [8], in [9] and in test [10]. Also, the AC50 in test [5] was 29.3 µM (active); in test [6], 25.7 µM (active); in test [7], 26.9 µM (active).

Turning to `O=[N+]([O-])c1ccc(Cl)c([N+](=O)[O-])c1`, the result in [2] and in test [3] was inactive.

As for `Cc1cc(C(C)(C)c2ccc(O)c(C)c2)ccc1O`, the concentration at half-maximal activity (AC50) in test [5] is 5 µM (active); in test [1], 5 µM (active); in [9], 5 µM (active); in [10], 2.91 µM (active). Besides, the molecule was classed as inactive in test [6], in [7] and in test [8].

`Cc1ccccc1OP(=O)(Oc1ccccc1C)Oc1ccccc1C`: the outcome in [5], in test [6], in [7], in test [1], in test [8] and in test [9] was inactive. In [10], the result was inactive.

With `C=CCN=C=S`, the call in [2] and in test [3] was inactive.

As for `Oc1c(Br)cc(Br)cc1Br`, the call in test [4], in test [2] and in [3] was inactive. For the same molecule, the concentration at half-maximal activity (AC50) in [7] was 36 µM (active).

For the molecule `Cc1cc(C)cc(C)c1`, the outcome in test [4], in test [6] and in test [7] was inactive.

Consider `CCOCn1c(-c2ccc(Cl)cc2)c(C#N)c(Br)c1C(F)(F)F`, for which the concentration at half-maximal activity (AC50) in [4] is 25.2 µM (active); in test [5], 15.3 µM (active); in [6], 6.2 µM (active); in test [7], 13.2 µM (active); in test [9], 7.15 µM (active). Also, the result in test [2], in test [3], in test [8] and in [10] was inactive.

On to `CC1(C)[C@H](C(=O)O[C@H](C#N)c2cccc(Oc3ccccc3)c2)[C@@H]1/C=C(\Cl)C(F)(F)F`, for which the molecule was classed as inactive in test [2] and in test [3].

For the molecule `O=[N+]([O-])c1ccc(Nc2ccccc2)cc1`, the molecule was called inactive in [5], in test [6], in [8], in [9] and in test [10]. In addition, in test [7], the AC50 is 1.42 µM (active).

As to `CC(C)(C)c1cc([N+](=O)[O-])cc(C(C)(C)C)c1O`, the call in [6] and in [7] was inactive.

Consider `O=C(O)COc1ccc(Cl)cc1`, for which the call in [2] and in test [3] was inactive.

With `N#CCC#N`, the molecule was classed as inactive in test [2] and in test [3].

On to `CCC[CH2][Sn]([Cl])([Cl])[CH2]CCC`, for which the result in [2], in test [3], in [5], in [6], in [7] and in test [8] was inactive. The molecule was classed as inactive in [9] and in test [10].

In the case of `C[C@]12CC[C@@H](O)C[C@@H]1CC[C@@H]1[C@@H]2CC[C@]2(C)C(=O)CC[C@@H]12`, the molecule was called inactive in test [5], in test [6] and in test [9]. Besides, the AC50 in test [7] was 1.87 µM (active); in test [8] it was 1.98 µM (active); in test [10], 2.64 µM (active).

With `CC(C)(COCC1CO1)COCC1CO1` (configuration not stated), the result in test [5], in [6], in [7], in [8], in test [9] and in test [10] was inactive.

As to `Oc1c(Cl)cc(Cl)cc1Cl`, the molecule was classed as inactive in test [6]. Also, the concentration at half-maximal activity (AC50) in test [7] was 66.5 µM (active).

`CC(C)N(C(=O)CCl)c1ccccc1`: the outcome in [2] and in [3] was inactive.

As to `Nc1ccc(N)cc1`, the outcome in [4], in [2], in test [3], in [6] and in test [7] was inactive.

With `CCOP(=O)(OCC)OC(=CCl)c1ccc(Cl)cc1Cl`, the half-maximal activity concentration (AC50) in [5] was 5.43 µM (active); in test [7], 5.16 µM (active); in [8] it was 5.28 µM (active); in [9], 5.66 µM (active); in test [10] it was 5.48 µM (active). Besides, the molecule was classed as inactive in [6].

On to `CCC[CH2][Sn]([CH2]CCC)([CH2]CCC)[CH2]CCC`, for which the outcome in test [2] and in test [3] was inactive.

In the case of `CC(=Cc1ccccc1)[N+](=O)[O-]`, the call in test [3] was inactive.

Take `Cc1cc(Cl)ccc1O`: the result in test [2], in test [3], in test [5], in test [6], in test [8] and in test [9] was inactive. The outcome in test [10] was inactive. The half-maximal activity concentration (AC50) in test [7] is 28.3 µM (active).

As to `O=C(CCl)Nc1ccccc1`, the molecule was called inactive in test [2] and in test [3].

On to `OC(Cc1ccccc1Cl)(Cn1[nH]cnc1=S)C1(Cl)CC1` (configuration not stated), for which the molecule was classed as inactive in test [5], in test [6], in test [7], in [1], in test [8] and in test [9]. In addition, the result in test [10] was inactive.

For the molecule `CCCCCCCCCCCCN(C)C`, the molecule was classed as inactive in test [4], in [2], in test [3], in test [5], in [6] and in test [7]. Further, the molecule was called inactive in [8], in test [9] and in [10].

Turning to `CN(N=O)C(N)=O`, the molecule was classed as inactive in test [2] and in test [3].

Turning to `COCCl`, the result in test [2] and in [3] was inactive.

For the molecule `O=CCCl`, the result in test [2] and in test [3] was inactive.

For `COC(=O)Nc1cccc(OC(=O)Nc2cccc(C)c2)c1`, the molecule was called inactive in [4], in test [2], in test [3], in test [7], in [8] and in [9]. Further, the AC50 is 9.94 µM (active) in test [5], 4.29 µM (active) in test [6] and 19.8 µM (active) in test [10].

On to `Oc1cccc(-c2ccccc2)c1`, for which the call in [5], in test [6], in test [8], in test [9] and in test [10] was inactive. Moreover, the AC50 in test [7] was 9.06 µM (active).

Regarding `OC(Cc1ccccc1Cl)(Cn1cncn1)C1(Cl)CC1` (configuration not stated), the concentration at half-maximal activity (AC50) in test [5] is 11.8 µM (active); in test [6] it was 1.37 µM (active); in test [8], 6.94 µM (active); in [9], 6.05 µM (active). Further, the molecule was classed as inactive in [7] and in [10].

Take `CCCSP(=S)(OCC)Oc1ccc(SC)cc1` (configuration not stated): the call in test [2] and in test [3] was inactive. Also, the figures for the AC50 in [6] and in test [7] were 14 µM (active) and 1.41 µM (active), respectively.
